Assay results from paper PMC5700166.

What follows are sequences tested against T1, GST-Aq-NF-kB (Amphimedon queenslandica, UniProt A9Y5G7 2-389) (assay: protein-binding microarray (PBM); PBM: ~300 nM protein, 6 mM HEPES pH 7.8, 80 mM KCl, 0.5 mM EDTA, 0.5 mM EGTA, 6% glycerol, 35 ng/ul poly-dIdC, 1% milk, 1 h, room temperature; Ap Aiptasia and Nv Nematostella (sea anemones) / Co Capsaspora / Aq Amphimedon (sponge) / Dm Drosophila / Hu human; RHD is the Rel homology domain; high values mean tight binding). Conditions: dsDNA, one strand shown.
T1 sequence: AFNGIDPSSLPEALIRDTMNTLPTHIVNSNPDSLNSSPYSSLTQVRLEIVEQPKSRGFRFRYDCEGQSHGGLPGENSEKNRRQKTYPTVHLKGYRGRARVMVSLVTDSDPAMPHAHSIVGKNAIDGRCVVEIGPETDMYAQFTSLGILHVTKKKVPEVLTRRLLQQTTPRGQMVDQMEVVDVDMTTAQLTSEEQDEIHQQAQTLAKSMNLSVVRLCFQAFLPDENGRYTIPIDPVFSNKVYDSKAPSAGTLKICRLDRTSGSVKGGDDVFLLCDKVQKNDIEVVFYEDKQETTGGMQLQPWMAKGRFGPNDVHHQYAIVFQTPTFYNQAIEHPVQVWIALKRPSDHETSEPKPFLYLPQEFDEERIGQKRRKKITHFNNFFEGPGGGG
In the case of “CCGATTAACATCAGGAAAACTCCTGATGTTAATCGGGTCTTGATTCGCTTGACGCTGCTG”, the binding signal is reported as 1.4 z-score.
Sequence “CCGATTAACATCAGGAACTTCCATGATGTTAATCGGGTCTTGATTCGCTTGACGCTGCTG” has a binding signal of 1.63 z-score.
Sequence “CCGATTAACATCAGAAATTCCGCTGATGTTAATCGGGTCTTGATTCGCTTGACGCTGCTG” has a binding signal of 1.09 z-score.
